Potency data for eight molecules are collected here from PubChem BioAssay (Tox21).

A number with no mark means an inactive call. Results filed as inconclusive are left out. Activity calls are given as the source filed them. Unless noted, calls come from the whole dose curve.

Assay [1] is described as follows: Nuclear factor erythroid 2-related factor 2/antioxidant responsive element (Nrf2/ARE) small molecule agonists: qHTS cell viability counter screen in human keratinocytes (AID 1919968; active = well fitted curve in the direction sought with a large enough effect in the repeat runs; an effect the other way counts as inactive or inconclusive; note: nearly all actives have a fitted effect of over 55% in size; note: potency is the fitted concentration of half-maximal effect). A digest of the protocol:
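Measured as CellTiter-Fluor fluorescence, this readout tracks cytotoxicity in the same wells as the ARE-luciferase screen. HaCaT reporter cells (1,500/well) received compounds after a 5 h pre-incubation and were exposed for 23 h.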

Assay [2] is described as follows: Nuclear factor erythroid 2-related factor 2/antioxidant responsive element (Nrf2/ARE) small molecule agonists: luciferase reporter gene qHTS assay in human keratinocytes (AID 1919969). Note: nearly all actives have a fitted effect of over 35% in size.
Assay [3] has as its target Gonadotropin-releasing hormone receptor (Homo sapiens) (UniProt P30968). The experiment in a line: Human gonadotropin-releasing hormone receptor (GnRHR) small molecule agonists, calcium flux assay in GnRHR-HEK293 cells (AID 1920063). Note: nearly all actives have a fitted effect of over 35% in size. A digest of the protocol:
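Fluorescence kinetics (480 nm excitation, 540 nm emission; 3 min, 1 s steps) report calcium mobilisation in human GnRHR-HEK293 cells in agonist mode. Dye incubation: 1 h, 37 C.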

For assay [4], the target named is KiSS-1 receptor (Homo sapiens) (UniProt Q969F8). The experiment in a line: Human kisspeptin (KISS1R) small molecule agonists, calcium flux assay in KISS1R-HEK293 cells (AID 1920064; active = well fitted curve in the direction sought with a large enough effect in the repeat runs; an effect the other way counts as inactive or inconclusive). A digest of the protocol:
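Measures KISS1R agonism through calcium-sensitive dye fluorescence in stably transfected HEK293 cells, read for 3 min after pin-tool compound delivery; 15-point titrations in triplicate.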

The nature of assay [5]: G protein-coupled receptor (GPCR) small molecule agonists, calcium flux assay: HEK293 wild type cell line counter screen (AID 1920065). A digest of the protocol:
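Readout: fluorescence at 480 nm excitation/540 nm emission, sampled at 1 s intervals for 3 min. Cells had been cultured 18 h, then dye-loaded 1 h at 37 C before compound or ATP addition.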

The nature of assay [6]: p53 small molecule agonists, cell-based qHTS assay with human liver microsomes: qHTS cell viability counter screen (AID 1963579). Note: nearly all actives have a fitted effect of over 45% in size. A digest of the protocol:
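HLM-supplemented (0.5 mg/mL final) and NADPH-supplemented (0.5 mg/mL final) p53RE-bla cultures, 4,000 cells per well, were dosed with compounds in DMSO for 16 h at 37 C; luminescent ATP detection (CellTiter-Glo, 30 min, room temperature) quantified surviving cells.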

Assay [7] can be described thus: p53 small molecule agonists, cell-based qHTS assay with rat liver microsomes: qHTS cell viability counter screen (AID 1963580). Note: nearly all actives have a fitted effect of over 45% in size. Note: potency is the fitted concentration of half-maximal effect. A digest of the protocol:
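Viability is assessed in parallel with the p53 reporter read: HCT-116 p53RE-bla cells receive compounds plus rat microsomes and NADPH (0.5 mg/mL final apiece), incubate 16 h at 37 C, and then CellTiter-Glo luminescence is recorded.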

The nature of assay [8]: p53 small molecule agonists, cell-based qHTS assay: qHTS cell viability counter screen (AID 1963581). Note: nearly all actives have a fitted effect of over 45% in size. A digest of the protocol: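 In the same plates used for the p53 bla reporter, HCT-116 cells given compounds for 16 h at 37 C received CellTiter-Glo; luminescence was recorded 30 min later at room temperature.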
Assay [9] concerns the target 5-hydroxytryptamine receptor 2A (Homo sapiens) (UniProt P28223). The experiment in a line: 5-hydroxytryptamine receptor 2A (HTR2A) small molecule antagonists, cell-based qHTS assay (AID 1963586). Note: nearly all actives have a fitted effect of over 45% in size. A digest of the protocol:
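Antagonist-mode intracellular calcium assay: DOI (4 nM) added after 5 min compound pre-incubation at room temperature to dye-loaded HTR2A-CHO cells. Fluorescence followed for 3 min, sampled every second.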

For assay [10] the target is unchanged. The assay is described as follows: 5-hydroxytryptamine receptor 2A (HTR2A) small molecule agonists, cell-based qHTS assay (AID 1963587). Note: nearly all actives have a fitted effect of over 30% in size. A digest of the protocol:
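CHO cells stably expressing human HTR2A, plated 18 h, loaded with calcium dye 1 h at 37 C. Agonist mode: compounds added and intracellular calcium fluorescence recorded kinetically for 2 min at 1 sec intervals.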

The target of assay [11] is Muscarinic acetylcholine receptor M1 (Homo sapiens) (UniProt P11229). The assay is described as follows: Cholinergic receptor muscarinic 1 (CHRM1) small molecule antagonists, cell-based qHTS assay (AID 1963588). Note: nearly all actives have a fitted effect of over 40% in size. Put shortly: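 CHRM1-CHO calcium-flux assay, antagonist mode. Cells were seeded 18 h, dye-loaded 1 h at 37 C and given compound for 5 min at RT, then acetylcholine was added at 50nM. FDSS fluorescence was read 3 min; 15 concentrations, three runs.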

Assay [12] has the same target. The experiment in a line: Cholinergic receptor muscarinic 1 (CHRM1) small molecule agonists, cell-based qHTS assay (AID 1963589). Note: nearly all actives have a fitted effect of over 35% in size. Put shortly:
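Each compound was tested at 15 concentrations across three independent runs on dye-loaded CHO cells stably expressing human CHRM1, reading intracellular calcium fluorescence kinetically at 1 sec intervals.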

A short description of assay [13]: cAMP Responsive Elements (CRE) small molecule agonists, cell-based qHTS assay (AID 1963590). Put shortly:
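Cell line: CRE-bla HEK 293T; medium DMEM/10% dialyzed FBS/0.1 mM NEAA/1 mM pyruvate/25 mM HEPES; 3 h compound exposure; beta-lactamase FRET readout after 2 h substrate loading at RT.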

The nature of assay [14]: cAMP Responsive Elements (CRE) small molecule antagonists, cell-based qHTS assay (AID 1963591; active = well fitted inhibition curve with a large enough effect in the signal ratio in the repeat runs, not every such curve was filed as active; the % refers to the signal ratio). Put shortly: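 Inhibition of NKH477-driven (0.25 uM final) CRE-beta-lactamase signal in HEK293T cells, 3 h compound exposure at 37 °C, detected by FRET substrate fluorescence.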
Assay [15] deals with Beta-2 adrenergic receptor (Homo sapiens) (UniProt P07550). The assay is described as follows: Adrenergic beta2 receptor (ADRB2) small molecule antagonists, cell-based qHTS assay (AID 1963592). Note: nearly all actives have a fitted effect of over 50% in size. Note: potency is the fitted concentration of half-maximal effect. A digest of the protocol: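 Cells (CHO, stable ADRB2 overexpression) incubated 18-20hr at 37C; compounds added from DMSO; agonist mix (1nM isoproterenol, 100uM IBMX, 25uM Ro-20-1724) added; 0.5hr RT; d2-cAMP and anti-cAMP-cryptate added; 1hr RT; 665/615 nm read.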

Assay [16] has the same target. The experiment in a line: Adrenergic beta2 receptor (ADRB2) small molecule agonists, cell-based qHTS assay (AID 1963593).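 Note: CHO cells stably overexpressing human ADRB2.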 A digest of the protocol: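 CHO cells stably over-expressing ADRB2 were plated overnight at 37C, then dosed with compounds plus a stimulation mix containing 100uM IBMX and 25uM Ro-20-1724 for 0.5hr at room temperature. cAMP was measured by HTRF competition, 1hr.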

Assay [17] has as its target D(2) dopamine receptor (Homo sapiens) (UniProt P14416). The experiment in a line: Dopamine D2 receptor (DRD2) small molecule agonists, cell-based qHTS assay (AID 1963594). Note: nearly all actives have a fitted effect of over 35% in size. Put shortly:
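HEK293 cells stably expressing human DRD2, pre-treated with PDE inhibitor Ro20-1724 (0.1 mM final) and compound 10 min at room temperature, then stimulated with NKH477 (200nM […]) for 30 min. cAMP read by HTRF (665/620 nm).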

Assay [18] in a line: p53 small molecule agonists, cell-based qHTS assay with rat liver microsomes (AID 1963578). Put shortly: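 Compound in DMSO added to p53RE-bla cells 5 h post-plating; rat microsomes/NADPH 0.5 mg/mL final; 16 h, 37 C; LiveBLAzer 2 h RT.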
A short description of assay [19]: p53 small molecule agonists, cell-based qHTS assay (AID 1963582; active = well fitted activation curve with a large enough effect in the signal ratio in the repeat runs, not every such curve was filed as active; the % refers to the signal ratio). A digest of the protocol:
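Compounds are pin-transferred in DMSO onto p53RE-bla cells and incubated 16 h at 37 C. The B/G FRET beta-lactamase substrate is then applied for 2 h at RT and fluorescence recorded.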

The target in assay [20] is D(2) dopamine receptor (Homo sapiens) (UniProt P14416). The experiment in a line: Dopamine D2 receptor (DRD2) small molecule antagonists, cell-based qHTS assay (AID 1963595; active = well fitted inhibition curve with a large enough effect in the signal ratio in the repeat runs, with a control signal flat; the % refers to the signal ratio; note: potency is the fitted concentration of half-maximal effect). Put shortly:
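HEK293 cells stably expressing DRD2 were preincubated with 0.1 mM Ro20-1724, then with compound for 10 min at room temperature. Cells were stimulated with 200 nM NKH477 plus 12 nM quinpirole for 30 min, and cAMP was read by HTRF.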

Sequence of KiSS-1 receptor (Homo sapiens) (Q969F8 whole entry, looked up): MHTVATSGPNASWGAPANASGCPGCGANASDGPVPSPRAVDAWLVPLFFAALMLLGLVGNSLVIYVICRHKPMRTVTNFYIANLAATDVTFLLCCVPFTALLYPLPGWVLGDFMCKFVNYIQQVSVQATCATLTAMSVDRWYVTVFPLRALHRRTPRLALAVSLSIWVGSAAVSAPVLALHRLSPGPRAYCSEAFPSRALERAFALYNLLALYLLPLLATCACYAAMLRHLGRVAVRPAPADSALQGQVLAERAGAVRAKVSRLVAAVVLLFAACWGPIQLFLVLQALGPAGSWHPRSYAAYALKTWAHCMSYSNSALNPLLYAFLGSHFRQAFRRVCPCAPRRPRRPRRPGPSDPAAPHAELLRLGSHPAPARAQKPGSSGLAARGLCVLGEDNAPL
Sequence of Muscarinic acetylcholine receptor M1 (Homo sapiens) (P11229 whole entry, looked up): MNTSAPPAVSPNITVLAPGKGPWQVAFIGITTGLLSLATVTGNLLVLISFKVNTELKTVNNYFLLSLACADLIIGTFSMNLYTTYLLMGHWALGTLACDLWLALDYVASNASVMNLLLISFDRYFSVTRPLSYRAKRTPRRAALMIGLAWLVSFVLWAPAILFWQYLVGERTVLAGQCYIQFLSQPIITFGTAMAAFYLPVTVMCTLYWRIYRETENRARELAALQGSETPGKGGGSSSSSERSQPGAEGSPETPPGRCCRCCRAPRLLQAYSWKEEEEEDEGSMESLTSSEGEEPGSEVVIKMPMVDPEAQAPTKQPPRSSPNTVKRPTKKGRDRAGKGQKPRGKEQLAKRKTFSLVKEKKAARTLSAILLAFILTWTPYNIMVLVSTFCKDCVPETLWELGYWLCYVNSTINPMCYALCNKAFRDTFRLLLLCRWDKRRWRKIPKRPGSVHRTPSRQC
Sequence of Gonadotropin-releasing hormone receptor (Homo sapiens) (P30968 whole entry, looked up): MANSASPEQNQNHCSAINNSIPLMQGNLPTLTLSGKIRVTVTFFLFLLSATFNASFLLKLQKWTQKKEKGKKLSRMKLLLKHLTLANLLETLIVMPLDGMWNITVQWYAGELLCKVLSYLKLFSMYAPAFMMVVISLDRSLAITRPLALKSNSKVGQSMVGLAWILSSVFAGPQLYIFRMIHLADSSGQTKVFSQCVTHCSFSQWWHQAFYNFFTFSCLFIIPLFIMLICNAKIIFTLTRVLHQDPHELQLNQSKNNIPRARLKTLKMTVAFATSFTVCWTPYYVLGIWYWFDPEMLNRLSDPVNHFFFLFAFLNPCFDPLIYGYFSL
Sequence of Beta-2 adrenergic receptor (Homo sapiens) (P07550 whole entry, looked up): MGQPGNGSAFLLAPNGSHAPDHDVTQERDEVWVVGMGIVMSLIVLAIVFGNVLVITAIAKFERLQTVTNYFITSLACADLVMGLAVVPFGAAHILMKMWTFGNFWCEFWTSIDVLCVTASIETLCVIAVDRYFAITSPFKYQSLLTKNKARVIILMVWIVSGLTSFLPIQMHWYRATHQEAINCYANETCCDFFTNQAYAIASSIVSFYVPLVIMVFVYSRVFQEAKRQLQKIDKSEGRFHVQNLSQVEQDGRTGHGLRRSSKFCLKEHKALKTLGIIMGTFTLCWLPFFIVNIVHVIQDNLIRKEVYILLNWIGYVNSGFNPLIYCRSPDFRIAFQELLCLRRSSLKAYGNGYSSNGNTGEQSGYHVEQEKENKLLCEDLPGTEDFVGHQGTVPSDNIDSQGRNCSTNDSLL
Sequence of 5-hydroxytryptamine receptor 2A (Homo sapiens) (P28223 whole entry, looked up): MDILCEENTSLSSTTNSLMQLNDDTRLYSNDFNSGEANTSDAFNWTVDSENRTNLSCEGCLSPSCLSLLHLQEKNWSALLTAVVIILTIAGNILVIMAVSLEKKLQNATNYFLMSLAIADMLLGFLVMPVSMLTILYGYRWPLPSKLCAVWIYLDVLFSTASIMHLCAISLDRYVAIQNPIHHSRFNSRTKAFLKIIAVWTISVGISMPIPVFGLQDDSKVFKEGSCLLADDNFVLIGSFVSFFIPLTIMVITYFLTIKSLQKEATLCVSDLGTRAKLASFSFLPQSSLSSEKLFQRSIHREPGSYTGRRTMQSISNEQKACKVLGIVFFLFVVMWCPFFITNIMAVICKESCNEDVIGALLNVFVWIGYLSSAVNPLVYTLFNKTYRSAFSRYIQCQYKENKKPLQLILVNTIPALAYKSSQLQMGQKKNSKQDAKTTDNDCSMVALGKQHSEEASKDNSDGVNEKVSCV
Sequence of D(2) dopamine receptor (Homo sapiens) (P14416 whole entry, looked up): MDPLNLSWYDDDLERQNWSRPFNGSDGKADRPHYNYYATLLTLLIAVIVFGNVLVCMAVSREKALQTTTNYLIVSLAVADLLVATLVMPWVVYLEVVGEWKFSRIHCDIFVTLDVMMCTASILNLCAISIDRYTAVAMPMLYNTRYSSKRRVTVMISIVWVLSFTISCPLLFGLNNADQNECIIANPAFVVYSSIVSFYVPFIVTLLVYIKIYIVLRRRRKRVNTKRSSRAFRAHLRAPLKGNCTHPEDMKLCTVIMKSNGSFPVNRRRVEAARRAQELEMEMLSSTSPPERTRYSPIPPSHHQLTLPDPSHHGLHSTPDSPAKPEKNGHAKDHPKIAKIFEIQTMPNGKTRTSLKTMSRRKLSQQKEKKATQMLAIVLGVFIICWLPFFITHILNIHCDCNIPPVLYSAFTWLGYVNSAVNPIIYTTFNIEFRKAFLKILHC

As for `Nc1ncn([C@H]2C[C@H](O)[C@@H](CO)O2)c(=O)n1`, the Potency entry in assay [1], in assay [2], in assay [3], in assay [4], in [5] and in assay [6] was “inactive” each time. Also, the Potency entry in assay [7], in assay [8], in assay [9], in assay [10], in assay [11] and in [12] was “inactive” throughout. Besides, the Potency entry in assay [13], in assay [14], in [15], in assay [16] and in [17] was “inactive” in each case.
For the molecule `CCCC1CCOC(C)S1` (stereo not drawn), the Potency entry in [1], in assay [2], in [3], in assay [4], in [5] and in assay [6] was “inactive” each time. Further, the Potency result in [7], in assay [8], in [9], in assay [10], in [11] and in [12] was “inactive” throughout. In addition, the Potency entry in assay [13], in [14], in assay [15], in assay [16] and in assay [17] was “inactive” each time.
In the case of `C[C@@H]1C[C@H]2[C@@H]3C[C@H](F)C4=CC(=O)C(Cl)=C[C@]4(C)[C@@]3(F)[C@@H](O)C[C@]2(C)[C@@]1(O)C(=O)CO`, the Potency result in [1], in [2], in assay [3], in assay [4], in assay [5] and in assay [18] was “inactive” each time. For the same molecule, the Potency result in [7], in assay [8], in assay [19], in assay [9], in assay [10] and in [11] was “inactive” each time. In addition, the Potency result in [13], in [14], in assay [15], in [17] and in [20] was “inactive” throughout.
Regarding `O=C(O)COC(=O)Cc1ccccc1Nc1c(Cl)cccc1Cl`, the Potency result in assay [1], in assay [2], in assay [3], in [4], in [5] and in assay [6] was “inactive” throughout. Also, the Potency entry in [7], in assay [8], in assay [19], in assay [13], in [14] and in [15] was “inactive” each time. Also, the Potency entry in [17] and in assay [20] was “inactive” in each case.
With `CCO[Si](CCC1CCC2OC2C1)(OCC)OCC` (stereo not drawn), the Potency result in [1], in [2], in assay [3], in assay [4], in assay [5] and in [6] was “inactive” each time. The Potency entry in [7], in assay [8], in assay [9], in assay [10], in [11] and in assay [12] was “inactive” each time. Also, the Potency entry in [13], in assay [14], in [15], in [16] and in assay [17] was “inactive” throughout.
For `CCCCCOC(=O)Nc1nc(=O)n([C@@H]2O[C@H](C)[C@@H](O)[C@H]2O)cc1F`, the Potency entry in [1], in assay [2], in assay [3], in assay [4], in assay [5] and in assay [18] was “inactive” throughout. In addition, the Potency result in [7], in [8], in assay [9], in [10], in assay [11] and in assay [13] was “inactive” throughout. Also, the Potency entry in assay [14], in assay [15], in assay [16], in assay [17] and in [20] was “inactive” each time.
`CCn1ccc(NS(=O)(=O)c2ccc(N)cc2)nc1=O`: the Potency result in [1], in [2], in [3], in assay [4], in assay [5] and in assay [18] was “inactive” each time. The Potency result in [7], in [8], in assay [19], in assay [10], in assay [11] and in assay [12] was “inactive” in each case. The Potency result in assay [13] and in [15] was “inactive” each time.
As to `CN1CCN(c2ccccc2/C=C2\SCCN(c3ccc(Cl)c(Cl)c3)C2=O)CC1`, the Potency in [1] is 43.3 µM (active); in assay [7], 45.8 µM (active); in assay [15] it was 0.77 µM (active); in assay [20] it was 54.5 µM (active). The Potency entry in [2], in assay [3], in [4], in assay [5], in assay [18] and in [8] was “inactive” each time. Further, the Potency result in assay [19], in assay [9], in assay [12], in assay [13] and in [14] was “inactive” in each case.
